From PubChem BioAssay (NCATS) come the findings set out here.

Test [1] is described as follows: qHTS to identify inhibitors of the type 1 interferon - major histocompatibility complex class I in skeletal muscle: primary screen against the NCATS Mechanism Interrogation Plate v5.0 (MIPE) Libary (AID 1347411).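 Further: plate controls were vehicle for no effect and reference inhibitor for full effect; nearly all actives have a fitted effect of over 65% in size.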 In a few lines: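 Luminescence from HiBiT-tagged endogenous HLA-B*08:01 served as the MHC class I read-out. CRISPR-engineered C25cl48 human myoblasts received 4.0 ng/ml IFN-beta plus compound for 24 hrs, with an 11-point, 1:3 series topping at 46 uM final.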

Test [2] in a line: Primary qHTS for inhibitors of nuclear receptor binding SET domain protein 2 (NSD2) in an isogenic RCH-ACV NSD2 p.E1099K mutant (9B) (AID 1645876). Further: nearly all actives have a fitted effect of over 70% in size. Further: potency means the concentration at half of the fitted maximal effect.
In test [3] the target is Phospholipid hydroperoxide glutathione peroxidase GPX4 (Homo sapiens) (UniProt P36969). Nature of the test: Primary qHTS Assay for Inhibitors of Recombinant Selenoprotein Glutathione Peroxidase 4 (GPX4) (AID 1845192). Further: on the % scale 0 is the no-effect control and ±100 the full control effect; nearly all actives have a fitted effect of over 65% in size. Particulars: outcome: dose series up to 50 µM unless noted. The method, boiled down: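 GR-coupled assay: recombinant GPX4 preincubated 30 min with compound at room temperature; final 200 nM GPX4, 1 mM GSH, 0.5 mM cumene hydroperoxide, 0.5 mM NADPH, 100 nM GR, 0.01% BSA, pH 7.5 Tris. NADPH fluorescence (340/450 nm) read at 0 and 15 min.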
In general terms: In qHTS, concentration-response curves come from the screen itself.

Test [4] can be described thus: qHTS drug screen for cell cycle checkpoint inhibitors in PARPi-resistant BRCA-mutant ovarian cancer cell lines. (AID 1963452; calls by dose curve). As to conditions: PEO1/OlaR viability, CellTiter-Glo luminescence, 96 h, stronger effect = lower value. In a few lines: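 PEO1, PEO4 and PEO1/OlaR ovarian cancer cells, 600 per well, exposed 96 h at 37C to a dilution series. Viability read by CellTiter-Glo luminescence, normalized to DMSO and empty wells; activity summarized as Z-AUC.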

The nature of test [5]: Primary qHTS for inhibitors of nuclear receptor binding SET domain protein 2 (NSD2) in an RCH-ACV wild type WT cells (2C) (AID 1645877). Further: potency means the concentration at half of the fitted maximal effect; nearly all actives have a fitted effect of over 70% in size.
Test [6] addresses Glutathione peroxidase 1 (Homo sapiens) (UniProt P07203). The test is described as follows: Primary qHTS Assay for Inhibitors of Recombinant Selenoprotein Glutathione Peroxidase 1 (GPX1) (AID 1845191). Further: nearly all actives have a fitted effect of over 65% in size. In a few lines: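 GR-coupled assay: compounds preincubated 30 min at room temperature with GPX1, then reaction started with CHP; final 10 nM GPX1, 1 mM GSH, 0.5 mM CHP, 0.5 mM NADPH, 100 nM GR, 0.01% BSA, pH 7.5 Tris buffer. NADPH fluorescence (340/450 nm) read at 0 and 15 min.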

Test [7] is described as follows: qHTS Assay for Lipid Storage Modulators (AID 1519; calls by dose curve; on activity change, negative = inhibition: on the % scale 0 is the no-effect control and ±100 the full control effect). As to conditions: Drosophila S3 cells, BODIPY lipid droplet/cell ratio, laser cytometry, cells loaded with oleic acid. In a few lines: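 Cells seeded at 5,000 per well were treated with compounds over a concentration series and loaded with oleic acid (400 uM, as added). Lipid droplet fluorescence (488 nm excitation, 500-530 nm channel) was read by laser-scanning cytometry and normalized to 20 uM Triacsin C.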

Test [8] is described as follows: qHTS assay to identify inhibitors of the type 1 interferon - major histocompatibility complex class I in skeletal muscle: Counter screen cell viability and HiBit confirmation (AID 1347412). Further: potency means the concentration at half of the fitted maximal effect. On activity change, negative = inhibition: on the % scale 0 is the no-effect control and ±100 the full control effect. On all read-outs here: nearly all actives have a fitted effect of over 60% in size. As to conditions: iHSKM muscle cells + IFN-b, HiBiT or CellTiter-Glo, 24 h; for activity change, negative = inhibition: at 45.9 µM (top of the series). In a few lines:
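Myoblasts (C25cl48, HLA-B HiBiT) seeded in medium without dexamethasone, IFN-b 4 ng/ml added except unstimulated columns; 1 hr later compounds pinned (12-pt 1:3, top 46 uM final). Incubated 24 hrs, lysed 10 min, luminescence measured.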

Setting [9] is: measured here: PEO1 parental Z-AUC.

Molecules are shown by their SMILES. Inconclusive results are not listed. The source made the active and inactive calls. Unless noted, the call rests on the fitted dose curve; in most records, active means well fitted curve in the direction sought with a large enough effect; inconclusive means small, poorly fitted or top-dose-only effect, or another doubt; inactive means no such curve, though single readings can be large; an effect the other way counts as inactive or inconclusive.

Glutathione peroxidase 1 (Homo sapiens), sequence (P07203 whole entry, looked up): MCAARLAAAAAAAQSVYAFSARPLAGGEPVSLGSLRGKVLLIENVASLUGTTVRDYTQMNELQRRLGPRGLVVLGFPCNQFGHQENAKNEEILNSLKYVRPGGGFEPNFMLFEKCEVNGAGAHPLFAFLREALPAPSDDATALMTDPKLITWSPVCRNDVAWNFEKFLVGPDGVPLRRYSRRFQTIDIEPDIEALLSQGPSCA
Phospholipid hydroperoxide glutathione peroxidase GPX4 (Homo sapiens), sequence (P36969 whole entry, looked up): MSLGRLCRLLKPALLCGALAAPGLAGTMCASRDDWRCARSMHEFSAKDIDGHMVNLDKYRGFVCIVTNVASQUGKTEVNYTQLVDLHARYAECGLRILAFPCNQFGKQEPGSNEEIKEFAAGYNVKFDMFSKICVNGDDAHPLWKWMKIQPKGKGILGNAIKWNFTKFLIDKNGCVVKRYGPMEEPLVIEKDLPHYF

Consider `CCOC(=N)c1nc2ccc3ncnc(Nc4cc(F)c(F)cc4Cl)c3c2s1`, for which the Potency result in test [1], in test [2] and in test [3] was “inactive” throughout. Besides, the Z-AUC in test [4] was -1.14 (inactive); in test [4] (setting [9]), -1.11; in test [4] (measured here: PEO4 Z-AUC) it was -1.07.
Regarding `CN(CCOc1ccc(-c2ccc3c(c2)OCO3)cc1C(C)(C)C)CC(=O)O`, the Potency entry in test [1], in test [6] and in test [3] was “inactive” in each case. Further, in test [5], the Potency was 20.9 µM (active). In addition, the Z-AUC is 0.446 (inactive) in test [4], 1.02 in test [4] (setting [9]) and 1.29 in test [4] (measured here: PEO4 Z-AUC).
With `CO[C@H]1/C=C/O[C@@]2(C)Oc3c(C)c(O)c4c(O)c(c5c(c4c3C2=O)=NC2(CCN(CC(C)C)CC2)N=5)NC(=O)/C(C)=C/C=C/[C@H](C)[C@H](O)[C@@H](C)[C@@H](O)[C@@H](C)[C@H](OC(C)=O)[C@@H]1C`, the Potency result in test [1] and in test [6] was “inactive” throughout. Further, the figures for the Z-AUC in test [4], in test [4] (setting [9]) and in test [4] (measured here: PEO4 Z-AUC) were 1.28 (inactive), 0.697 and 0.909, respectively.
Turning to `CN1C[C@@H]2c3ccccc3Oc3ccc(Cl)cc3[C@H]2C1`, the Potency result in test [1], in test [6] and in test [3] was “inactive” in each case. Also, the Z-AUC is 1.28 (inactive) in test [4], 1.52 in test [4] (setting [9]) and 1.41 in test [4] (measured here: PEO4 Z-AUC).
`COC(=O)N(CC(=O)O)Cc1cccc(OCc2nc(-c3ccc(Cl)cc3)oc2C)c1`: in test [1], the Potency entry is “inactive”. In addition, the Z-AUC in test [4] is 1.24 (inactive); in test [4] (setting [9]) it was -0.00269; in test [4] (measured here: PEO4 Z-AUC), 0.458.
Regarding `O=C(CCc1ccc(O)cc1)c1c(O)cc(O)cc1O[C@@H]1O[C@H](CO)[C@@H](O)[C@H](O)[C@H]1O`, the activity change, negative = inhibition in test [7] (at 57.5 µM (top of the series)) is 9.34% (inactive); in test [8] (HiBiT), 6.74% (inactive); in test [8] (Viability), 1.25% (inactive). Further, the max response came out at 19.8% in test [7] (measured here: cell count channel max response) and 29.9% in test [7] (measured here: lipid channel max response). Besides, the Potency result in test [2], in test [6] and in test [3] was “inactive” each time.
On to `CC(C)C[C@H](NC(=O)[C@H](Cc1ccccc1)NC(=O)OCc1ccccc1)C(=O)C=O`, for which the Potency entry in test [1], in test [6] and in test [3] was “inactive” each time. In addition, the Z-AUC in test [4] was 0.592 (inactive); in test [4] (setting [9]), 0.57; in test [4] (measured here: PEO4 Z-AUC) it was 0.338.
`CN(C)Cc1ccc(S(=O)(=O)n2ccc(/C=C/C(=O)NO)c2)cc1`: the Potency in test [2] is 1.86 µM (active); in test [5], 1.86 µM (active); in test [8] (HiBiT) it was 7.01 µM (active). The Potency entry in test [6] and in test [3] was “inactive” each time. The figures for the Z-AUC in test [4], in test [4] (setting [9]) and in test [4] (measured here: PEO4 Z-AUC) were 0.736 (inactive), 1.02 and 1.35, respectively. Besides, the activity change, negative = inhibition in test [8] (Viability) was -5.13% (inactive).
As for `C=CCN(/C=C1\C(=O)O[C@@H](COC)[C@]2(C)C1=C(O)C(=O)C1=C2[C@@H](OC(C)=O)C[C@]2(C)C(=O)CC[C@H]12)CC=C`, the Potency in test [2] was 10.5 µM (active); in test [5], 8.33 µM (active). The Potency result in test [6] and in test [3] was “inactive” throughout. Moreover, the values for the Z-AUC in test [4], in test [4] (setting [9]) and in test [4] (measured here: PEO4 Z-AUC) were -0.265 (inactive), 0.0227 and 0.306, respectively. Besides, in test [8] (HiBiT), the activity change, negative = inhibition was -5.45% (inactive).
For the compound `C[C@@H](O)[C@@H]1NC(=O)[C@H](CCCCN)NC(=O)[C@@H](Cc2c[nH]c3ccccc23)NC(=O)[C@H](Cc2ccccc2)NC(=O)[C@@H](NC(=O)[C@H](N)Cc2ccccc2)CSSC[C@@H](C(=O)N[C@H](CO)[C@@H](C)O)NC1=O`, the Potency entry in test [1] and in test [6] was “inactive” throughout. The Z-AUC in test [4] is 0.896 (inactive); in test [4] (setting [9]) it was 0.495; in test [4] (measured here: PEO4 Z-AUC) it was 0.728.
Turning to `NC(=O)c1cnc2[nH]ccc2c1NC1C2CC3C[C@H]1CC(O)(C3)C2` (some centres not stated), the Potency in test [2] was 9.34 µM (active); in test [5], 9.34 µM (active); in test [8] (HiBiT), 2.22 µM (active). The Potency entry in test [6] and in test [3] was “inactive” in each case. The figures for the Z-AUC in test [4], in test [4] (setting [9]) and in test [4] (measured here: PEO4 Z-AUC) were 0.584 (inactive), 0.594 and 0.746, respectively. The activity change, negative = inhibition in test [8] (Viability) was -16.1% (inactive).
Take `CO[C@@H]1[C@@H](O)[C@H](O)[C@@H](n2c3c(Cl)cccc3c3c4c(c5c6cccc(Cl)c6[nH]c5c32)C(=O)NC4=O)O[C@H]1CO`: the Potency in test [2] is 0.934 µM (active); in test [5] it was 0.525 µM (active); in test [8] (HiBiT), 4.97 µM (active). For the same compound, the Potency entry in test [6] and in test [3] was “inactive” throughout. Further, the Z-AUC in test [4] was -0.593 (inactive); in test [4] (setting [9]), -0.854; in test [4] (measured here: PEO4 Z-AUC) it was -0.743. In addition, in test [8] (Viability), the activity change, negative = inhibition was -21.4% (inactive).
